Results from PubChem BioAssay (NCATS).
Inconclusive results are not listed. Where a call stands in place of a potency, no number is given. Calls of active or inactive are those of the source. Unless noted, calls follow the shape of the dose curve; as a rule, active = well fitted curve in the direction sought with a large enough effect; inconclusive = small, poorly fitted or top-dose-only effect, or another doubt; inactive = no such curve, though single readings can be large; an effect the other way counts as inactive or inconclusive.

Tests used:
[1] = Cell Viability - LYMP1-002 - Assay at 16 hr (AID 948)
Summary of the method: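 Seed 2500 LYMP1-002 cells per well in complete medium and hold 5 hr at 37 C. Add compound across a concentration series and incubate 16 hr at 37 C. Add CellTiter-Glo, wait 30 min at room temperature, read luminescence.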

[2] = MultiTox-Fluor Cytotoxicity Assay - LYMP1-002 - Live Cells (AID 955);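 also: cells exposed to compound for 16 hours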
Summary of the method: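 Cytotoxicity in the human lymphoblastoid line LYMP1-002 is measured as loss of live-cell protease activity after 16 h treatment in complete culture medium. AC50 is derived from Hill-equation fits of qHTS concentration-response data.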

[3] = MultiTox-Fluor Cytotoxicity Assay - LYMP1-003 - Live Cells (AID 962);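 also: cells exposed to compound for 16 hours at 37 °C; cytotoxic hits lower the live-cell protease signal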
Summary of the method: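 Cells plated at 2500 per well and incubated 5 hr; compounds added and incubated 16 hr at 37 C; MultiTox-Fluor reagent added for 60 min at room temperature; fluorescence of liberated AFC measured at 405/510 nm.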

[4] = Cell Viability - LYMP1-003 - Assay at 24 hr (AID 963)
Summary of the method: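 Acute toxicity in LYMP1-003 lymphoblastoid cells: 24 hr compound treatment at 37 C, ATP measured with CellTiter-Glo after 30 min at room temperature. AC50 derived by fitting the Hill equation to qHTS titrations.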

[5] = Cell Viability - LYMP2-003 (AID 965);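 also: cells exposed to compounds for 24 h before reading; nearly all actives have a fitted effect of over 50% in size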; also: potency is read from the fitted curve at half-maximal effect
Summary of the method: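 Seed 2500 lymphoblastoid cells/well; incubate 5 hr, 37 C; add compounds; incubate 24 hr, 37 C; add CellTiter-Glo, 30 min RT; read luminescence. AC50 from Hill fit.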

[6] = Cell Viability - LYMP2-004 (AID 966); also: nearly all actives have a fitted effect of over 65% in size; also: potency is read from the fitted curve at half-maximal effect
Summary of the method: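 Acute toxicity is scored as a concentration-dependent drop in intracellular ATP, quantified by luciferase luminescence, in human lymphoblastoid cells exposed to compound for 24 hr. AC50 derives from Hill-equation modelling.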

[7] = Cell Viability - LYMP2-005 (AID 967);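 also: cells exposed to compound for 24 h at 37 °C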; also: potency is read from the fitted curve at half-maximal effect
Summary of the method: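 Acute cytotoxicity is scored as a concentration-dependent drop in intracellular ATP in human lymphoblastoid LYMP2-005 cells after 24 h compound treatment. ATP is quantified by luciferase luminescence, and AC50 is derived by Hill-equation modelling.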

[8] = Cell Viability - LYMP2-025 (AID 976);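 also: cells exposed to compound for 24 h at 37 °C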; also: potency is read from the fitted curve at half-maximal effect
Summary of the method: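 In qHTS format, LYMP2-025 lymphoblastoid cells in complete culture medium received compound for 24 hr; ATP-based CellTiter-Glo signal gave viability, with AC50 derived by Hill equation.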

[9] = MultiTox-Fluor Cytotoxicity Assay - LYMP1-002 - Dead Cells (AID 960); also: nearly all actives have a fitted effect of over 60% in size; also: potency is read from the fitted curve at half-maximal effect
Summary of the method: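 Acute cytotoxicity in a human lymphoblastoid line is scored as rising dead-cell protease signal after 16 hr exposure at 37 C, measured fluorometrically (485/520).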

[10] = MultiTox-Fluor Cytotoxicity Assay - LYMP1-003 - Dead Cells (AID 961);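 also: cells exposed to compound for 16 h at 37 °C; nearly all actives have a fitted effect of over 70% in size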; also: potency is read from the fitted curve at half-maximal effect
Summary of the method: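 Human lymphoblastoid LYMP1-003 cells (2500/well) were treated with compounds for 16 hr at 37 C in complete medium. Dead-cell protease release was read by bis-AAF-R110 fluorescence (Ex/Em 485/520). AC50 came from Hill fits, normalized to DMSO and 15 uM tetraoctylammonium bromide.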

[11] = Cell Viability - LYMP1-003 - Assay at 40 hr (AID 964); also: nearly all actives have a fitted effect of over 60% in size; also: potency is read from the fitted curve at half-maximal effect
Summary of the method: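 This qHTS cytotoxicity screen treats human lymphoblastoid cells (LYMP1-003) with compounds for 40 hr and quantifies cellular ATP via luciferase luminescence.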

[12] = Cell Viability - LYMP2-009 (AID 968);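 also: cells exposed to compound for 24 h at 37 °C; nearly all actives have a fitted effect of over 55% in size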; also: potency is read from the fitted curve at half-maximal effect
[13] = Cell Viability - LYMP2-011 (AID 969); also: nearly all actives have a fitted effect of over 60% in size; also: potency is read from the fitted curve at half-maximal effect
Summary of the method: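 Acute toxicity is scored as a concentration-dependent drop in intracellular ATP of a human lymphoblastoid line after 24 hr treatment. Values are AC50s modeled with the Hill equation.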

[14] = Cell Viability - LYMP2-013 (AID 970);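 also: cells exposed to compound for 24 h at 37 °C; nearly all actives have a fitted effect of over 55% in size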; also: potency is read from the fitted curve at half-maximal effect
Summary of the method: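 Acute toxicity was measured in human lymphoblastoid cells (2500/well) exposed to compound titrations for 24 hr, with ATP luminescence (CellTiter-Glo) as read-out and AC50 fitted by Hill equation.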

[15] = Cell Viability - LYMP2-015 (AID 971); also: nearly all actives have a fitted effect of over 55% in size; also: potency is read from the fitted curve at half-maximal effect
Summary of the method: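 Acute toxicity was scored as a concentration-dependent drop in intracellular ATP in lymphoblastoid cells after 24 hr compound exposure in complete medium. Detection used CellTiter-Glo luciferase luminescence.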

[16] = Cell Viability - LYMP2-017 (AID 972);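 also: cells exposed to compound for 24 hours at 37 °C; nearly all actives have a fitted effect of over 55% in size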; also: potency is read from the fitted curve at half-maximal effect
Summary of the method: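 Steps: plate 2500 lymphoblastoid cells per well; incubate 5 hr at 37 C; add compound across a concentration series and incubate 24 hr at 37 C; add CellTiter-Glo and read luminescence after 30 min at room temperature; fit Hill curves for AC50.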

[17] = Cell Viability - LYMP2-019 (AID 973); also: potency is read from the fitted curve at half-maximal effect
Summary of the method: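 Cells plated at 2500/well and allowed 5 hr at 37 C before compound addition. After 24 hr incubation, CellTiter-Glo reagent was added, plates sat 30 min at room temperature, and luminescence was recorded.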

[18] = Cell Viability - LYMP2-021 (AID 974); also: potency is read from the fitted curve at half-maximal effect
Summary of the method: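 Concentration-response cytotoxicity in a human lymphoblastoid line: 24 hr treatment at 37 C in complete culture medium, tetraoctylammonium bromide as positive control, luminescent ATP quantitation as viability measure.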

[19] = Cell Viability - LYMP2-023 (AID 975); also: potency is read from the fitted curve at half-maximal effect
Summary of the method: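 Concentration-dependent drop in intracellular ATP measures acute cytotoxicity in a human lymphoblastoid line treated for 24 hours in complete culture medium. AC50 values are taken from Hill-equation fits of qHTS data.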

[20] = target: Pyruvate kinase PKM (Homo sapiens) (UniProt P14618); test: qHTS Assay for Activators of Human Muscle Pyruvate Kinase (AID 954; active = well fitted curve in the direction sought with a large enough effect, not every such curve was filed as active)
Chain of Pyruvate kinase PKM (Homo sapiens) (P14618 whole entry, looked up): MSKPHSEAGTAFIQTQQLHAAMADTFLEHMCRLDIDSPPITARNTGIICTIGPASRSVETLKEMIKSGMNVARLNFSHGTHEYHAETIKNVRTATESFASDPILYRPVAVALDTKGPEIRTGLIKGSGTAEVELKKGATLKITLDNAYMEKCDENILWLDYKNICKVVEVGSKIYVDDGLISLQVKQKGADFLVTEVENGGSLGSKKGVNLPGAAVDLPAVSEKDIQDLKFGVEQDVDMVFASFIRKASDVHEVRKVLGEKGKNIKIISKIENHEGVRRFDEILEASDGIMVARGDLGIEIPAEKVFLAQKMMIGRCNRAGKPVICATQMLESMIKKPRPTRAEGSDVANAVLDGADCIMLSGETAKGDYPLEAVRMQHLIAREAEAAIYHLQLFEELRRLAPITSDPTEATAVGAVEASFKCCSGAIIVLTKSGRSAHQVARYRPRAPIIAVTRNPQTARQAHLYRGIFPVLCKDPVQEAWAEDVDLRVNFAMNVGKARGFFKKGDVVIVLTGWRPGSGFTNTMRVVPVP
Summary of the method: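 Luminescence from a luciferase ATP-detection/stop reagent reported PKM2 activity. Reactions contained 0.1 nM purified human enzyme, 0.5 mM PEP, 0.1 mM ADP and 7 mM MgCl2 at pH 7.2, run 1 h at RT.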

| Compound | outcome [1] | outcome [2] | outcome [3] | outcome [4] | Potency [5] | Potency [6] | Potency [7] | Potency [8] | Potency [9] | Potency [10] | Potency [11] | Potency [12] | Potency [13] | Potency [14] | Potency [15] | Potency [16] | Potency [17] | Potency [18] | Potency [19] | outcome [20] |
| --- | --- | --- | --- | --- | --- | --- | --- | --- | --- | --- | --- | --- | --- | --- | --- | --- | --- | --- | --- | --- |
| CC1=C(/C=C/C(C)=C/C=C/C(C)=C/CO)C(C)(C)CCC1 | inactive | inactive | inactive | inactive | 50.1 µM (active) | 39.8 µM (active) | 50.1 µM (active) | inactive |  |  |  |  |  |  |  |  |  |  |  |  |
| Cc1ccccc1 | inactive | inactive | inactive | inactive | inactive |  | inactive |  | inactive | inactive | inactive | inactive | inactive | inactive | inactive | inactive | inactive | inactive | inactive |  |
| O=C(O)CCC(=O)C(=O)O | inactive | inactive | inactive | inactive | inactive | inactive | inactive | inactive | inactive | inactive | inactive | inactive | inactive | inactive | inactive | inactive | inactive | inactive | inactive |  |
| CC(C)=O | inactive | inactive | inactive | inactive | inactive | inactive | inactive | inactive | inactive | inactive | inactive | inactive | inactive | inactive | inactive | inactive | inactive | inactive | inactive |  |
| CCCCCCCC(=O)O | inactive | inactive | inactive | inactive | inactive | inactive | inactive | inactive | inactive | inactive | inactive | inactive | inactive | inactive | inactive | inactive | inactive | inactive | inactive |  |
| Nc1ccn([C@H]2CS[C@@H](CO)O2)c(=O)n1 | inactive | inactive | inactive | inactive | inactive | inactive | inactive | inactive | inactive | inactive | inactive | inactive | inactive | inactive | inactive | inactive | inactive | inactive | inactive |  |
| CCCCC/C=C\C/C=C\CCCCCCCC(=O)O | inactive | inactive | inactive | inactive | inactive | inactive |  | inactive | inactive | inactive | inactive | inactive | inactive | inactive | inactive | inactive | inactive | inactive | inactive |  |
| CN=C(NC#N)Nc1ccc(C2=NNC(=O)C[C@@H]2C)cc1 |  |  |  |  |  |  |  |  |  |  |  |  |  |  |  |  |  |  |  | inactive |
| O=CCCCC=O | inactive | inactive | inactive | inactive | 39.8 µM (active) | 25.1 µM (active) |  | 39.8 µM (active) |  | 50.1 µM (active) | inactive | 25.1 µM (active) | 20 µM (active) | 20 µM (active) | 15.8 µM (active) | 20 µM (active) | 25.1 µM (active) | 15.8 µM (active) | 25.1 µM (active) |  |
| CCCCCCCC/C=C\CCCCCCCC(=O)O | inactive | inactive | inactive | inactive | inactive | inactive | inactive | inactive | inactive | inactive | inactive | inactive | inactive | inactive | inactive | inactive | inactive | inactive | inactive |  |
| O=S(=O)(O)O | inactive | inactive | inactive | inactive | inactive | inactive | inactive | inactive | inactive | inactive | inactive | inactive | inactive | inactive | inactive | inactive | inactive | inactive | inactive |  |
| CC[N+](C)(C)Cc1ccccc1Br |  |  |  |  |  |  |  |  |  |  |  |  |  |  |  |  |  |  |  | inactive |
| CC(C)(C)NC(=O)[C@@H]1C[C@@H]2CCCC[C@@H]2CN1C[C@@H](O)[C@H](Cc1ccccc1)NC(=O)[C@H](CC(N)=O)NC(=O)c1ccc2ccccc2n1 |  |  |  |  |  |  |  | inactive | 31.6 µM (active) | 50.1 µM (active) | 50.1 µM (active) |  |  |  |  |  |  |  |  |  |
| CC(O)CO (centres undefined) | inactive | inactive | inactive | inactive | inactive | inactive | inactive | inactive | inactive | inactive | inactive | inactive | inactive | inactive | inactive | inactive | inactive | inactive | inactive |  |
| COc1ccc(CCNC[C@H](O)c2ccc(O)cc2)cc1OC |  |  |  |  |  |  |  |  |  |  |  |  |  |  |  |  |  |  |  | inactive |
| CC1=C2[C@@H]([C@H](C)CC[C@H]2/C=C(\C)C(=O)O)[C@H](O)C1 | inactive | inactive | inactive | inactive | inactive | inactive | inactive | inactive | inactive | inactive | inactive | inactive | inactive | inactive | inactive | inactive | inactive | inactive | inactive |  |
| IC(I)I | inactive | inactive | inactive | inactive | inactive | inactive | inactive | inactive | inactive | inactive | inactive | inactive | inactive | inactive | inactive | inactive | inactive | inactive | inactive |  |
| CCOc1ccc2c(c1)C(C)=CC(C)(C)N2 | inactive | inactive | inactive | inactive | inactive | inactive | inactive | inactive | inactive |  |  | inactive | inactive | inactive | inactive | inactive | inactive | inactive | inactive |  |
| CCOC(C)=O | inactive | inactive | inactive | inactive | inactive | inactive | inactive | inactive | inactive | inactive | inactive | inactive | inactive | inactive | inactive | inactive | inactive | inactive | inactive |  |
